Out of some 1,200 compounds screened, about 60 (5%) were called active. Another 1% or so got no clear call; they are omitted.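 Rule for the calls: active = Decreasing signal and fitted IC50 at most twice the top valid tested dose; inconclusive = Bad fit or a level curve showing 30 to 70% inhibition; inactive = the rest.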 A selection follows. Measured potencies and affinities stand elsewhere.
Target: NAD-dependent protein deacylase sirtuin-5, mitochondrial (Homo sapiens) (UniProt Q9NXA8)
Assay: SIRT5 desuccinylase inhibitors, dose response, biochemical, fluorescence imaging, cherry-pick, set 5 (AID 720591)
Conditions: Purified SirT5, succinyl-peptide AMC, trypsin-coupled fluorescence; series mostly up to 15 µM

Sequence of NAD-dependent protein deacylase sirtuin-5, mitochondrial (Homo sapiens) (Q9NXA8 whole entry, looked up): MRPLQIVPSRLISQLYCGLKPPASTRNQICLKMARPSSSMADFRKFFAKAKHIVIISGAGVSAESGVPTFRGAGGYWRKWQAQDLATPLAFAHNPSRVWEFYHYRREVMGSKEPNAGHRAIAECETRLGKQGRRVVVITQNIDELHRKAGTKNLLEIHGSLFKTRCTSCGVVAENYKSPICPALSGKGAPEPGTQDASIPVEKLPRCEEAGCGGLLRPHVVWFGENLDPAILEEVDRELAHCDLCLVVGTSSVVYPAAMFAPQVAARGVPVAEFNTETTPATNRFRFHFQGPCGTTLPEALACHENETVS

Row | SMILES | outcome
1 | Cc1ccc(NC(=O)COCC(=O)Nc2ccc(F)cc2)cc1 | inactive
2 | Cc1cccc(OC(=O)Nc2ccc(C(=O)O)c(O)c2)c1 | inactive
3 | O=C(Nc1ccccc1C(=O)O)c1cc(S(=O)(=O)Nc2ccccc2)ccc1Cl | inactive
4 | Cc1cc(NC(=O)CCC(=O)N(CCc2ccccc2)C(C(=O)NC2CCCC2)c2ccco2)no1 (stereo unspecified) | inactive
5 | COc1ccc(CCNS(=O)(=O)c2cc3c4c(c2)CC(=O)N4CCC3)cc1 | inactive
6 | Nc1cccc(-c2csc(-n3ncc(C(=O)O)c3C(F)(F)F)n2)c1 | inactive
7 | O=C(O)c1ccc2c(c1)ncn2C1CCCC1 | inactive
8 | Cc1ccnc(NC(=O)CCC(=O)N(Cc2ccco2)C(C(=O)NC(C)C)c2ccc(F)cc2)c1 (stereo unspecified) | inactive
9 | NNC(=O)Cn1c(-c2ccccc2)cc2ccccc21 | inactive
10 | CC(C)(C)OC(=O)N(CCc1ccccc1)Cc1ccc(OCc2cccc(NC(=O)C3CC3)c2)cc1 | inactive
11 | COc1ccc(CCNC(=O)[C@H](C)NC(=O)N2CCn3c2nc2ccccc23)cc1OC | inactive
12 | Cc1ccccc1CN1CCN(Cc2ccc3cccc(F)c3n2)CC1CCO (stereo unspecified) | inactive
13 | CNCc1cc(Br)c(OCC(=O)Nc2ccccc2OC)c(OC)c1 | inactive
14 | COc1cccc(NC(=O)c2ccccc2)c1 | inactive
15 | COc1ccc(CC(=O)Nc2ccc(C(=O)NCC(C)C)cc2)cc1 | inactive
16 | Cc1cc2nc(CSc3ccccc3)cc(=O)n2[nH]1 | inactive

Row | SMILES | outcome
17 | CCCCCCCCN1[C@@H](CC(=O)O)c2cc(C(F)(F)F)ccc2S1(=O)=O | inactive
18 | Cc1c(Cc2ccc3c(c2)OCO3)sc(NC(=O)c2ccccc2)c1C(N)=O | inactive
19 | Cc1cccc2nc(CSc3ccc(Cl)cc3)cn12 | inactive
20 | Clc1ccc2nc(CSc3ccccc3)cn2c1 | inactive
21 | Cc1cccc(N(C(=O)c2snc(C(N)=O)c2N)C(C(=O)NCC2CCCO2)c2ccc3ncccc3c2)c1 (stereo unspecified) | inactive
22 | O=S(=O)(NCc1ccc2c(c1)OCO2)c1ccccc1F | inactive
23 | Cc1cccc(Cl)c1NC(=O)NCCCN1CCCCC1C (stereo unspecified) | inactive
24 | Cc1ccc(S(=O)(=O)N2CCOCC2)cc1NC(=O)CSc1nnc2n1CCCCC2 | inactive
25 | CCN(CC)c1ccc(S(=O)(=O)N2CCOCC2)cc1NC(=O)Nc1ccccc1 | inactive
26 | CCOC(=O)C(N)CSC1CC(=O)N(c2ccc(OCC)cc2)C1=O (stereo unspecified) | inactive
27 | CCOc1ccc(CN2CCN(C(=O)c3cccc(F)c3)CC2)cc1 | inactive
28 | CCc1nnc(NC(=O)CCC(=O)N2CCN(c3cc(C)ccc3C)CC2)s1 | inactive
29 | Cc1cccc(N2CCN(C(=O)c3ccc4nc[nH]c4c3)CC2)c1C | inactive
30 | COc1cc(C(C)=O)ccc1OC(=O)CN1C(=O)c2ccccc2C1=O | inactive
31 | CC1(C(=O)NS(=O)(=O)c2ccccc2Cl)CCN1C(=O)Cc1cccc2ccccc12 (stereo unspecified) | inactive

— PubChem BioAssay AID720591 (Broad Institute, 2013)
